# Source: the supplement of paper PMC3334620
# Over roughly 33,000 sequences, “E-score (-0.5 to 0.5)” has its median near -0.036; the highest 2% begin near 0.37. Shown is part of a subset that was picked to be rich in the highest values.
# Molecular target: T1, Yer064c (UniProt P40041)
# T1 sequence: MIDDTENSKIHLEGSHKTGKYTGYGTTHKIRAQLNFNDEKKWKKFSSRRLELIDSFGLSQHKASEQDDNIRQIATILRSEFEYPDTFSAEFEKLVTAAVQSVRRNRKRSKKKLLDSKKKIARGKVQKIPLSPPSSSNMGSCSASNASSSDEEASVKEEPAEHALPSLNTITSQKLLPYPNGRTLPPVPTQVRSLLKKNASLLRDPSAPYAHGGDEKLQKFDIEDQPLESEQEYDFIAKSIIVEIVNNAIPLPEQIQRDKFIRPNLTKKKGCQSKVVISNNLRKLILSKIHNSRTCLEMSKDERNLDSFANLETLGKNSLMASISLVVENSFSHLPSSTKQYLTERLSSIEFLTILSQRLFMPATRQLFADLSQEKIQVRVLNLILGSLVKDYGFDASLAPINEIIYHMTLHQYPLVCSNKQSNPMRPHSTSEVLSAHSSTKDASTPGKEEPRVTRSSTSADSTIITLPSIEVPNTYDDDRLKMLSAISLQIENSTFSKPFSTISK
# Test: PBM E-score (8-mer binding enrichment) (E-score (-0.5 to 0.5)); higher = stronger / more preferred TF binding
# Settings: protein concentration: 200 nM; construct: GST-full length
# Outline: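 The E-score, a modified Wilcoxon-Mann-Whitney statistic, was computed by the Universal PBM Analysis Suite for every ungapped eight-base word pooled with its reverse complement. Scans behind it were normalised with masliner after bound GST-tagged yeast transcription factors were detected with fluorescent anti-GST. The proteins, at about 100-200 nM, had been applied to universal all-10-mer Agilent arrays made double-stranded by primer extension.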
row,Sequence,PBM E-score
1,GCCTAGGC,-0.179
2,ACTGCGAC,0.228
3,AAACTAAG,0.175
4,CTATAGCC,-0.0342
5,AATCACCC,0.426
6,CCTCACTC,-0.077
7,AGGGATAA,0.093
8,CATCACCA,-0.0269
9,GACTAATA,0.445
10,ATTCACTC,0.0742
11,GCCGTGCC,-0.24
12,AAGCGACC,-0.161
13,ATAATCAA,0.269
14,AAGATTCA,0.37
15,AAGAGTGG,-0.242
16,ACCCAGAT,-0.0932
17,ATGACTAG,0.48
18,TGGCTCAA,0.332
19,AGAATCAA,0.243
20,CGAAGTCG,0.286
21,GAATCATC,0.48
22,AGGACTTC,0.201
23,CCCTTTTA,-0.0873
24,ACCAACTG,-0.097
25,TGGGCCCA,-0.123

row,Sequence,PBM E-score
1,CCCATTAA,-0.0295
2,TCAAAAAA,0.16
3,ACCCATCT,0.182
4,CGATCATA,0.0235
5,ACGGATAA,-0.0519
6,GTGTTGGA,-0.127
7,ATTCAGAA,0.139
8,GTGCGGCA,-0.143
9,GCGTCGCA,0.0193
10,AGTCGCCC,0.403
11,CCTAATCC,-0.33
12,AGCAAAAC,-0.0941
13,AGTCACGC,0.469
14,AATCACGT,0.382
15,AAAACTCT,-0.168
16,CACTATCC,-0.196
17,AGACTCTC,0.334
18,AGGACTAA,0.405
19,GTGTTCAA,0.0916
20,CTAGAGTA,0.138
21,GACGAGAC,-0.0639
22,GGACGTAC,-0.0832
23,CACTTTCG,-0.131
24,AGCCATTG,0.247
25,GATTTACC,0.00206

row,Sequence,PBM E-score
1,ACGAATCC,0.171
2,ATGCGAAG,-0.0967
3,CGATTAAA,0.249
4,ACAGCGAC,0.00958
5,CGTGCGTC,-0.13
6,ATCATACA,0.236
7,CTTGAGTC,0.466
8,CGACTAGC,0.297
9,CAGTCAGG,0.333
10,CATTCATA,0.195
11,CACTAGTA,-0.0969
12,ACGAACGT,-0.129
13,CTCAAGGC,0.104
14,AGGACTCG,0.306
15,AAAGTCAC,0.411
16,ACTGATTA,0.343
17,CCGAATCC,-0.186
18,GTTAGTCA,0.49
19,ACGAGTAG,0.039
20,GTTATCAA,0.041
21,CTGGGGAC,-0.0825
22,AGTCGATA,0.179
23,ATATAGTA,0.128
24,AGCTTGGC,-0.115
25,GGTGATAA,-0.111

row,Sequence,PBM E-score
1,AGCGAGTA,0.115
2,GCTATGAC,0.307
3,AAAAGACA,-0.0266
4,AAAACAGG,-0.126
5,CGTAGTAA,-0.0636
6,CCTCACCA,-0.134
7,CACCTTGG,-0.142
8,GCGTAGAA,-0.12
9,CTTAGTAA,0.161
10,CCTTCAGC,-0.126
11,AGTTAGTC,0.447
12,CTAGTCAA,0.383
13,CATCCTAA,0.0625
14,TCGACTCA,0.435
15,CACTCTTA,-0.016
16,AACGCTCA,-0.103
17,GCTGATTA,0.392
18,AAAGTCCA,0.0185
19,CTAGTCAC,0.461
20,CCAACACC,-0.158
21,AAATGAGT,0.427
22,ACTCATGA,0.402
23,CCCGCGAA,0.0838
24,CGAGACGA,-0.0652
25,CGTCGAGA,0.0495

row,Sequence,PBM E-score
1,ACATCCCT,-0.0971
2,CGGTAGTA,0.0891
3,CGCCTCGC,-0.087
4,CCTGTGCA,-0.146
5,AGATTCAA,0.314
6,CTCAAATC,0.158
7,CTGCCTAC,-0.0918
8,ACCGAACT,-0.0318
9,GGAAGTCC,0.0559
10,CCCTCTTA,-0.103
11,ATGGGCGA,0.0478
12,GCTCACAA,0.0192
13,AGTCTTTC,0.372
14,GAGAATCA,0.392
15,CGTCATGC,-0.173
16,AATCATCA,0.463
17,CCAGAGGC,-0.335
18,CTGAATTA,0.0399
19,AACTCGCC,-0.0941
20,TGTCAACA,-0.18
21,GTCGGCGA,0.141
22,CTAGTCCC,-0.135
23,ATGTAGTA,0.0442
24,CAGAGGGA,-0.199
25,TTAATCAA,0.371

row,Sequence,PBM E-score
1,AATACGCT,-0.136
2,GGAGGACC,-0.37
3,CACTCATC,0.258
4,GGTCGTGA,-0.0505
5,ACCTTGAA,0.0165
6,ATGCAACC,-0.254
7,ATCATCGA,0.31
8,ATGCAAGA,0.139
9,GACTCGAC,0.391
10,ACTAATCC,0.208
11,AGTCAACG,0.443
12,AATCACGG,0.322
13,AAAGAGTC,0.437
14,GTGAGTAA,0.331
15,GGCGACTA,0.402
16,CGCGAGTC,0.405
17,GCACCCCC,-0.268
18,GACTACTA,0.417
19,ATGCTTTG,-0.00054
20,CAAGAGTC,0.434
21,ACTCACGC,0.357
22,AGCAGAGC,-0.137
23,AATGGAGA,-0.0502
24,CGGTAGTC,0.409
25,AGGTAGTC,0.407

row,Sequence,PBM E-score
1,ACTAACCG,0.163
2,CTTTCAAA,0.0256
3,GACTTATC,0.307
4,ATATATCA,-0.0122
5,GATCATCC,0.171
6,ATTCTTCC,-0.102
7,CCCCTGCC,-0.204
8,CCTAATCA,0.376
9,AAGACTAG,0.338
10,TAGGGCCA,-0.307
11,ACAGTCTC,0.146
12,ACTTAGTG,0.198
13,AACTAGCA,-0.00106
14,GCGCAGGA,-0.0398
15,CATCACCC,-0.0525
16,GGTGACTA,0.486
17,AAGCATGT,-0.0498
18,ATGTATTA,0.0655
19,ACTTGACG,-0.0474
20,CAGACACG,-0.14
21,AATAGTCG,0.346
22,GAGACGAA,-0.0519
23,CGGTAGGC,-0.178
24,TGATTCCA,0.398
